A selection: hits, their analogues and other compounds. The true share with any hit is near 0.9%.
TAR Tat displ = HIV-1 TAR-Tat binding disruption; actives 0.6% (n = 100,000); AID 1259389; z-score (concentration not given with the values); HIV-1 TAR RNA, Tat peptide displacement FRET; stronger effect = higher value; active = z-score of 3 or more in at least 2 runs
CDC25B-CDK2 inh = human CDC25B-CDK2/CyclinA binding inhibition; P30305+P24941; HTRF CDC25B-CDK2/CyclinA binding, anti-His/anti-Flag; stronger effect = higher value; z-score (concentration not given with the values); actives 0.72% (n = 94,000); in the data active = z-score above about 3.2
Large screens that a line does not name were inactive.

COc1ccccc1CCN[C@H]1CS(=O)(=O)C[C@@H]1S(=O)(=O)c1cccs1	none
CCc1ccccc1NC(=O)C1CC2CSCN2C12C(=O)Nc1ccccc12 (stereo not given)	none (no result: CDC25B-CDK2 inh)
Cc1ncc(-c2ccc(S(=O)(=O)N(C)Cc3ccco3)cc2)o1	none (no result: CDC25B-CDK2 inh)
COc1cc(OC)cc(C(=O)Nc2nc3c(s2)CCc2ccccc2-3)c1	none (no result: TAR Tat displ)
Cc1c(C(=O)O)sc2ncnc(Nc3ccc(F)cc3)c12	TAR Tat displ 25 (no result: CDC25B-CDK2 inh)
Cc1cc2c(n1-c1ccc(C(=O)O)cc1)CCCC2	none
Fc1cccc(Nc2ncnc3onc(-c4ccc(Cl)cc4)c23)c1	TAR Tat displ 18 (no result: CDC25B-CDK2 inh)
CCn1c(SCC(=O)Nc2nc(C)cs2)nnc1-c1cc2ccccc2o1	TAR Tat displ 5.3 (no result: CDC25B-CDK2 inh)
C=CCOc1ccc(C2C3=C(CC(C)(C)CC3=O)NC3=C2C(=O)CC(C)(C)C3)cc1	none
CCOC(=O)N1CCc2c(sc3c2C(=O)NC(c2ccc(O)c(OC)c2)N3)C1 (stereo not given)	none
CC(C)N(C(=S)Nc1ccc2nc3c4ccccc4c4ccccc4c3nc2c1)C(C)C	CDC25B-CDK2 inh 10.1 (no result: TAR Tat displ)
CCOc1ccc(C2C3=C(CCCC3=O)NC3=C2C(=O)c2ccccc23)cc1 (stereo not given)	none
CCc1ccc2ncc(S(=O)(=O)c3ccc(Cl)cc3)c(N3CCN(C)CC3)c2c1	none
CCN1CCCC1CNC(=O)c1nn(C)c2c1COc1ccccc1-2 (stereo not given)	none
CCc1ccc(CC2C(=O)Nc3ccccc32)cc1 (stereo not given)	none
COc1ccc(-c2nc(-c3cccs3)c(-c3cccs3)[nH]2)cc1O	CDC25B-CDK2 inh 18
CCOC(=O)CC(=O)CSc1nc(C)c2ccc(C)cc2n1	none
CCOC(=O)C(=O)CC(=O)c1ccc2c(c1)OCCO2	none
Cc1cccc(Cl)c1N1C(=O)C(CC(=O)O)SC1=NC1CCCC1 (stereo not given)	none (no result: TAR Tat displ)
CCOC(=O)CSc1nnc(NCC(=O)OC)c(=O)[nH]1	CDC25B-CDK2 inh 4.2 (no result: TAR Tat displ)
C=Cc1c(C)/c2[n-]/c1=C\c1[n-]c(c(CC)c1C)/C=c1\[n-]c3c(c1C)C(=O)C(C(=O)[O-])C=3c1[n-]c(c(C)c1CCC(=O)[O-])\C=2.[Cu].[Na+].[Na+] (stereo not given)	TAR Tat displ 23 (no result: CDC25B-CDK2 inh)
COCCNc1ncnc2sc(C(=O)O)c(C)c12	none (no result: CDC25B-CDK2 inh)
CCN1C(C(=O)OC)=C(OC(=O)c2ccco2)c2ccccc2S1(=O)=O	none
C=CCSc1nnc(NC(=O)c2cc(=O)c3cc(Cl)ccc3o2)s1	none
C=CCSc1nnc(NC(=O)c2cc(=O)c3cc(CC)ccc3o2)s1	TAR Tat displ 9.8
N#CC1=C2SCN(Cc3ccccc3)CN2C(=O)CC1c1cccc(F)c1 (stereo not given)	CDC25B-CDK2 inh 4.89
Cc1ccc(-c2noc(CN(C(C)C)S(=O)(=O)c3ccc(Br)cc3)n2)cc1	none
COc1cc(OC)c(NC(=O)Nc2nc3ccc(S(C)(=O)=O)cc3s2)cc1Cl	none
CNc1nc2cccnc2s1	CDC25B-CDK2 inh 8.2 (no result: TAR Tat displ)
CC(CNS(=O)(=O)c1ccc(-c2ccc(=O)[nH]n2)o1)c1ccccc1 (stereo not given)	none (no result: CDC25B-CDK2 inh)
CCNc1cc(N2CCCC(C)C2)c2noc3c2c1C(=O)c1ccccc1-3 (stereo not given)	TAR Tat displ 4.55
Cc1ccc(O)c(-c2n[nH]c3c2C(c2ccc(F)cc2)N(CCCO)C3=O)c1 (stereo not given)	none
CCOc1ccc(NS(=O)(=O)c2ccc(-c3cc(C(F)(F)F)on3)s2)cc1	none (no result: CDC25B-CDK2 inh)
C[C@](N)(Cc1ccc(O)cc1)C(=O)O	none (no result: TAR Tat displ)
CCC(O)c1nc2ccccc2n1CCCCOc1ccccc1 (stereo not given)	none
O=C(CN1N=NC2C(=O)N(c3ccc(F)c(Cl)c3)C(=O)C21)Nc1ccc(F)cc1F (stereo not given)	none (no result: CDC25B-CDK2 inh)
O=C(CSc1nc(-c2ccc(Cl)cc2)nc2cc(=O)[nH]n12)Nc1ccccc1	none (no result: CDC25B-CDK2 inh)
C=CC1=C(C(=O)O)N2C(=O)[C@@H](NC(=O)/C(=N\O)c3csc(N)n3)[C@H]2SC1 (stereo in doubt)	none (no result: CDC25B-CDK2 inh)
O=C(CCCn1c(=O)c2cccn2c2cccnc21)NC1CCCC1	none (no result: CDC25B-CDK2 inh)
CCCOc1ccc(C2C3=C(CC(C)(C)CC3=O)NC3=C2C(=O)CC(C)(C)C3)cc1	CDC25B-CDK2 inh 16
Cc1cc(C)nc(SCCS(=O)(=O)Cc2ccc(Cl)cc2)n1	none (no result: TAR Tat displ)
O=C(CN1C(=O)CSc2ccc(S(=O)(=O)N3CCCC3)cc21)NCCCN1CCCC1=O	none (no result: CDC25B-CDK2 inh)
CSc1ccc(C2CC(=O)N3CN(c4ccccc4C)CSC3=C2C#N)cc1 (stereo not given)	CDC25B-CDK2 inh 15
Cc1ccc2nc(Nc3nc4c(c(=O)[nH]3)CCCC4)nc(C)c2c1	none
Cc1c(C(=O)O)sc2ncnc(Nc3ccccc3)c12	none (no result: CDC25B-CDK2 inh)
COc1ccc2cc(C(=O)Nc3ccc(Cl)cc3)sc(=O)c2c1OC	TAR Tat displ 6.4
CC(Oc1ccccc1)c1nc(-c2ccncc2)no1 (stereo not given)	none
N.N.N.N.N.N.N.N.N.N.N.N.N.N.O.O.[Cl-].[Cl-].[Cl-].[Cl-].[Cl-].[Cl-].[Ru+4].[Ru+5].[Ru+5]	CDC25B-CDK2 inh 4.2 (no result: TAR Tat displ)
COc1ccc(CNc2cc(-c3ccccc3)nc3nncn23)cc1	none
CCOC(=O)CSc1nnc(-c2ccccc2)c(=O)[nH]1	none
CN1CCN(c2cc(Nc3ccc(N(C)C)cc3)c3c4c(onc24)-c2ccccc2C3=O)CC1	none
Cc1c(NC(=O)NCCCN2CCOCC2)sc2nc3n(c(=O)c12)CCC(C)CC3 (stereo not given)	CDC25B-CDK2 inh 10.1
CC1CCCN(CCNc2cc(N(C)C)c3noc4c3c2C(=O)c2ccccc2-4)C1 (stereo not given)	TAR Tat displ 9.33
CC(C)Oc1ccc(-c2nc3ncccn3c2NC2CCCC2)cc1	none (no result: CDC25B-CDK2 inh)
Nc1c(C(=O)Nc2ccc(F)cc2)sc2nc(-c3ccncc3)ccc12	TAR Tat displ 11
O=C(O)/C=C/C(=O)Nc1ccc(C(F)(F)F)cc1NC(=O)/C=C/C(=O)O	none (no result: TAR Tat displ)
Oc1ccc(-c2csc(Nc3ncccn3)n2)cc1O	none (no result: TAR Tat displ)
Cc1ccc(Cn2c(=O)c(C#N)cc3c(=O)n4cc(C)ccc4nc32)cc1	none
CC(C)Nc1cc(N2CCCCC2)c2noc3c2c1C(=O)c1ccccc1-3	none
O=S(=O)(NCc1cccn1Cc1cccc(F)c1)c1ccccc1	none (no result: CDC25B-CDK2 inh)
COc1ccc(Nc2nc(N)c3ccccc3n2)cc1	none
C=C(C)CN1CCN(c2cc(C)nc3c(-c4ccc(F)cc4)cnn23)CC1	none
O=C(O)c1c[nH]c2ccc(S(=O)(=O)N3CCCC3c3ccco3)cc2c1=O (stereo not given)	TAR Tat displ 5.5
Cc1c(C(=O)NCCCN2CCOCC2)sc2nc3n(c(=O)c12)CCCCC3	none (no result: CDC25B-CDK2 inh)
COc1ccc(N2CSC3=C(C#N)C(c4cccs4)CC(=O)N3C2)cc1 (stereo not given)	none
CCN1C(=O)c2cccc3c(S(=O)(=O)NC(Cc4ccccc4)C(=O)O)ccc1c23 (stereo not given)	none
O=C(O)c1cc(O)c2c(c1)[C@@H]([C@H]1c3cc(C(=O)O)cc(O)c3C(=O)c3c(O[C@H]4O[C@H](CO)[C@@H](O)[C@H](O)[C@H]4O)cccc31)c1cccc(O[C@H]3O[C@H](CO)[C@@H](O)[C@H](O)[C@H]3O)c1C2=O	TAR Tat displ 22 (no result: CDC25B-CDK2 inh)
CC12OC(C(Br)C1Br)C1C(=O)OC(=O)C12 (stereo not given)	CDC25B-CDK2 inh 6.1 (no result: TAR Tat displ)
COc1ccc(N2CSC3=C(C#N)C(c4ccccc4)CC(=O)N3C2)c(OC)c1 (stereo not given)	CDC25B-CDK2 inh 4.28
O=C(Nc1ccc2c(c1)nc1n2CCN(C2CCCCC2)C1)c1ccco1	TAR Tat displ 31.1, CDC25B-CDK2 inh 7.11
COc1ccc(OC)c(C2CC(=O)N3CN(c4ccc(F)cc4)CSC3=C2C#N)c1 (stereo not given)	CDC25B-CDK2 inh 4
COc1ccc(Br)cc1CNC(=O)Cn1nc(C)n2c(cc3occc32)c1=O	CDC25B-CDK2 inh 11.9
Cn1cc(C(=O)NCC2CCCO2)c(=O)c2cc(S(=O)(=O)N3CCOCC3)ccc21 (stereo not given)	none (no result: TAR Tat displ)
Cc1c(C(=O)O)sc2ncnc(N3CCN(c4ccccc4)CC3)c12	TAR Tat displ 29 (no result: CDC25B-CDK2 inh)
CCc1ccc(N2CSC3=C(C#N)C(c4cccs4)CC(=O)N3C2)cc1 (stereo not given)	CDC25B-CDK2 inh 6.2
Cc1ccc(C(=O)c2cnc3cc4c(cc3c2N2CCC(C(N)=O)CC2)OCCO4)cc1C	none

Assay outcomes from PubChem BioAssay.
